Out of some 5,500 compounds screened, about 2,000 (36%) were called active. Another 18% or so got no clear call; they are omitted. Rule as the data show it: active = normalized growth mostly below about 0.91 (no sharp cut-off); inconclusive = no clear call, values can overlap the other calls; inactive = mostly above about 0.92. Some of the results follow.
Assay: chemical genetic growth profiling, strain panel (AID 1159580);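 also: tested at 20 µM; growth read once vehicle control cultures reached saturation at 30 °C; 1 = growth at the plate median or of vehicle wells; lower values mean less growth of the strain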
Conditions: S. cerevisiae deletion strains, growth OD
[1] = locus YAR019C, strain CDC15, stronger effect = lower value
[2] = locus YBL105C, strain PKC1, stronger effect = lower value
[3] = locus YBR135W, strain CKS1, stronger effect = lower value
[4] = locus YBR136W, strain MEC1, stronger effect = lower value
[5] = locus YBR160W, strain CDC28, stronger effect = lower value
[6] = locus YDL017W, strain CDC7, stronger effect = lower value
[7] = locus YDL028C, strain MPS1, stronger effect = lower value
[8] = locus YDL101C, strain DUN1, stronger effect = lower value
[9] = locus YDL108W, strain KIN28, stronger effect = lower value
[10] = locus YDL214C, strain PRR2, stronger effect = lower value
[11] = locus YDR052C, strain DBF4, stronger effect = lower value
[12] = locus YDR226W, strain ADK1, stronger effect = lower value
[13] = locus YDR477W, strain SNF1, stronger effect = lower value
[14] = locus YER123W, strain YCK3, stronger effect = lower value
[15] = locus YER133W, strain GLC7, stronger effect = lower value
[16] = locus YFL009W, strain cdc4, stronger effect = lower value
[17] = locus YFL029C, strain CAK1, stronger effect = lower value
[18] = locus YFR003C, strain YPI1, stronger effect = lower value
[19] = locus YFR019W, strain FAB1, stronger effect = lower value
[20] = locus YFR028C, strain CDC14, stronger effect = lower value
[21] = locus YGR040W, strain KSS1, stronger effect = lower value
[22] = locus YGR052W, strain FMP48, stronger effect = lower value
[23] = locus YGR092W, strain DBF2, stronger effect = lower value
[24] = locus YHR030C, strain SLT2, stronger effect = lower value
[25] = locus YHR079C, strain IRE1, stronger effect = lower value
[26] = locus YHR082C, strain KSP1, stronger effect = lower value
[27] = locus YHR205W, strain SCH9, stronger effect = lower value
[28] = locus YIL147C, strain SLN1, stronger effect = lower value
[29] = locus YJL095W, strain BCK1, stronger effect = lower value
[30] = locus YJL128C, strain PBS2, stronger effect = lower value
[31] = locus YJL157C, strain FAR1, stronger effect = lower value
[32] = locus YJR016C, strain ILV3, stronger effect = lower value
[33] = locus YJR066W, strain TOR1 (second series), stronger effect = lower value
[34] = locus YJR066W, strain TOR1, stronger effect = lower value
[35] = locus YKL048C, strain ELM1, stronger effect = lower value
[36] = locus YKL067W, strain YNK1, stronger effect = lower value
[37] = locus YKL101W, strain HSL1, stronger effect = lower value
[38] = locus YKL193C, strain SDS22, stronger effect = lower value
[39] = locus YKL203C, strain TOR2, stronger effect = lower value
[40] = locus YLR113W, strain HOG1, stronger effect = lower value
[41] = locus YLR133W, strain CKI1, stronger effect = lower value
[42] = locus YLR403W, strain SFP1, stronger effect = lower value
[43] = locus YML070W, strain DAK1, stronger effect = lower value
[44] = locus YMR001C, strain CDC5, stronger effect = lower value
[45] = locus YMR205C, strain PFK2 (second series), stronger effect = lower value
[46] = locus YMR277W, strain FCP1, stronger effect = lower value
[47] = locus YNL006W, strain LST8, stronger effect = lower value
[48] = locus YNL020C, strain ARK1, stronger effect = lower value
[49] = locus YNL161W, strain CBK1, stronger effect = lower value
[50] = locus YNL183C, strain NPR1, stronger effect = lower value
[51] = locus YNL222W, strain SSU72, stronger effect = lower value
[52] = locus YNL307C, strain MCK1 (second series), stronger effect = lower value
[53] = locus YOL078W, strain AVO1, stronger effect = lower value
[54] = locus YOL136C, strain PFK27, stronger effect = lower value
[55] = locus YOR061W, strain CKA2, stronger effect = lower value
[56] = locus YOR119C, strain RIO1, stronger effect = lower value
[57] = locus YOR231W, strain MKK1, stronger effect = lower value
[58] = locus YOR329C, strain SCD5, stronger effect = lower value
[59] = locus YPL031C, strain PHO85, stronger effect = lower value
[60] = locus YPL153C, strain RAD53, stronger effect = lower value
[61] = locus YPL204W, strain HRR25, stronger effect = lower value
[62] = locus YPL209C, strain IPL1, stronger effect = lower value
[63] = locus YPL256C, strain CLN2, stronger effect = lower value
[64] = locus YPR025C, strain CCL1, stronger effect = lower value
[65] = locus YPR106W, strain ISR1, stronger effect = lower value
[66] = locus YPR111W, strain DBF20, stronger effect = lower value
[67] = strain TSCII, stronger effect = lower value
[68] = locus YDL132W, strain cdc53, stronger effect = lower value
[69] = locus YDR054C, strain cdc34, stronger effect = lower value
[70] = locus YNL207W, strain RIO2, stronger effect = lower value
[71] = strain NNK1, stronger effect = lower value

Measured: normalized growth

CC(C)(C)c1cc(C(=O)/C(C#N)=N\Nc2ccc(Cl)cc2)no1
inactive: [1] 0.959 | [2] 0.974 | [3] 0.952 | [4] 0.963 | [5] 0.966 | [6] 0.96 | [7] 0.95 | [8] 0.979 | [9] 0.962 | [11] 0.967 | [12] 0.952 | [16] 0.907 | [17] 0.95 | [18] 0.96 | [20] 0.958 | [28] 0.957 | [32] 0.914 | [38] 0.959 | [44] 0.958 | [46] 0.953 | [47] 0.981 | [49] 0.96 | [51] 0.966 | [53] 0.922 | [58] 0.975 | [62] 0.97 | [64] 0.961 | [66] 0.874 | [67] 0.948
active: [10] 0.253 | [13] 0.229 | [14] 0.146 | [15] 0.326 | [19] 0.116 | [21] 0.321 | [22] 0.281 | [23] 0.0911 | [24] 0.212 | [25] 0.106 | [26] 0.154 | [27] 0.043 | [29] 0.145 | [30] 0.396 | [31] 0.165 | [33] 0.237 | [34] 0.169 | [35] 0.172 | [36] 0.213 | [37] 0.106 | [39] 0.284 | [40] 0.156 | [41] 0.112 | [42] 0.149 | [43] 0.137 | [45] 0.137 | [48] 0.119 | [50] 0.294 | [52] 0.0976 | [54] 0.191 | [55] 0.103 | [56] 0.337 | [57] 0.0922 | [59] 0.105 | [60] 0.115 | [61] 0.115 | [63] 0.146 | [65] 0.842

N#CC(C#N)=NNc1ccc(-n2ccc(C(F)(F)F)n2)cc1
inactive: [4] 0.905 | [5] 0.902 | [6] 0.926 | [7] 0.923 | [9] 0.907 | [12] 0.917 | [18] 0.927 | [20] 0.899 | [27] 0.595 | [28] 0.928 | [30] 0.915 | [47] 0.914 | [58] 0.924 | [65] 0.902 | [66] 0.878
active: [1] 0.871 | [2] 0.899 | [3] 0.893 | [8] 0.88 | [68] 0.76 | [10] 0.348 | [11] 0.876 | [69] 0.607 | [13] 0.368 | [14] 0.208 | [15] 0.422 | [16] 0.876 | [17] 0.853 | [19] 0.199 | [21] 0.48 | [22] 0.31 | [23] 0.176 | [24] 0.131 | [25] 0.175 | [26] 0.271 | [29] 0.204 | [31] 0.329 | [32] 0.895 | [33] 0.225 | [34] 0.201 | [35] 0.321 | [36] 0.403 | [37] 0.349 | [38] 0.875 | [39] 0.283 | [40] 0.207 | [41] 0.383 | [42] 0.448 | [43] 0.229 | [44] 0.883 | [45] 0.433 | [46] 0.865 | [48] 0.349 | [49] 0.884 | [50] 0.292 | [70] 0.875 | [51] 0.861 | [52] 0.379 | [53] 0.739 | [54] 0.202 | [55] 0.568 | [56] 0.419 | [57] 0.156 | [59] 0.273 | [60] 0.157 | [61] 0.183 | [62] 0.897 | [63] 0.178 | [64] 0.89 | [71] 0.866 | [67] 0.861

N#C/C(=N/Nc1ccc(Cl)cc1)C(=O)C1CC1
inactive: [10] 0.807 | [19] 0.916 | [22] 0.666 | [25] 0.604 | [26] 0.691 | [27] 0.711 | [30] 0.862 | [31] 0.757 | [33] 0.737 | [34] 0.643 | [36] 0.763 | [37] 0.802 | [41] 0.811 | [43] 0.735 | [45] 0.774 | [48] 0.805 | [54] 0.752 | [55] 0.81 | [65] 0.92 | [66] 0.876 | [71] 0.885
active: [1] 0.863 | [2] 0.86 | [3] 0.854 | [4] 0.86 | [5] 0.863 | [6] 0.865 | [7] 0.859 | [8] 0.903 | [9] 0.86 | [68] 0.847 | [11] 0.862 | [69] 0.848 | [12] 0.855 | [13] 0.674 | [14] 0.492 | [15] 0.626 | [16] 0.844 | [17] 0.853 | [18] 0.857 | [20] 0.854 | [21] 0.665 | [23] 0.332 | [24] 0.416 | [28] 0.865 | [29] 0.416 | [32] 0.854 | [35] 0.793 | [38] 0.851 | [39] 0.706 | [40] 0.567 | [42] 0.646 | [44] 0.855 | [46] 0.847 | [47] 0.856 | [49] 0.86 | [50] 0.551 | [70] 0.842 | [51] 0.848 | [52] 0.641 | [53] 0.846 | [56] 0.667 | [57] 0.576 | [58] 0.86 | [59] 0.592 | [60] 0.595 | [61] 0.554 | [62] 0.853 | [63] 0.65 | [64] 0.856 | [67] 0.85

Reference: PubChem BioAssay AID1159580 (chemical genetic matrix, 2015)
